We go through 97 molecules from PubChem BioAssay AID738 (SRMLSC, 2007).

Structures are written as SMILES. Out of some 98,000 compounds screened, about 4,900 (5%) were called active. Shown is part of a subset that was picked to be rich in actives. A number with no mark means an inactive call. Rule as the data show it: active = inhibition above about 30%; inactive = the rest.

The assay in a line: yeast control strain growth suppression – counter-screen for post-Golgi transport modulator project, primary screen (AID 738). As to conditions: efflux-deficient yeast background strain, growth absorbance A615, 16 h; at 10 µM; stronger effect = higher value. A general note: The purpose of a counterscreen is to sort out artefacts and off-target activity.
A word on the inhibition: it is the change of the read-out against control, counted positive when it falls. Consider `C=CCN(CC=C)C(=O)CN1C(=O)c2ccccc2C1=O`, for which the inhibition is 3.29%.
In the case of `C#CCSc1nnc(-c2sc3ccccc3c2Cl)o1` it was 0.45%; in that of `COCCOC(=O)C1=C(C)NC(=O)CC1c1cc2c(cc1Br)OCO2` (configuration not stated), -3.67%; in that of `O=C(Nc1ccn(Cc2ccccc2F)n1)c1ccc(COc2ccc(Cl)cc2Cl)o1`, 27.6%.
On to `CC(=O)N1CCN(C(=O)Nc2cccc(C(F)(F)F)c2)CC1`, for which the inhibition was -1.91%.
To `CC1Cc2nc(SCC(=O)Nc3ccccc3F)n(C)c(=O)c2S1` (configuration not stated) belongs 25.6%; to `O=C(CNC(=O)OCc1ccccc1)Oc1cc2oc(=O)cc(-c3ccccc3)c2cc1Cl`, 34.6% (active).
In the case of `COCCCNC(NC(=O)c1ccc(C)cc1)C(Cl)(Cl)Cl` (configuration not stated) it was -2.93%; in that of `COc1ccc(OCC(=O)NNC(=O)c2ccc(-c3ccccc3)cc2)cc1`, -1.92%.
To `CCOC(=O)c1c(NC(=S)NC(=O)c2ccco2)sc2c1CCCC2` belongs 3.33%.
As to `Cc1cccc(N2CCN(C(=O)c3cnn4c(C(F)F)cc(-c5ccccc5)nc34)CC2)c1C`, the inhibition is 61.4% (active).
On to `Cc1cc(OC(=O)c2c(Cl)cccc2Cl)nc(C)n1`, for which the inhibition is 3.63%.
To `CCCNC(=O)c1c(N)n(-c2ccc(S(N)(=O)=O)cc2)c2nc3ccccc3nc12` belongs -2.52%; to `CCOc1ccc(C(O)Cn2c(=N)n(CCN3CCCCC3)c3ccccc32)cc1` (configuration not stated), 7.31%.
Regarding `Cn1c2ccccc2n2c(=O)c(=O)n(CC(=O)c3ccc(F)cc3)nc12`, the inhibition is 3.79%.
Take `CCn1c(SCCC(C)C)nnc1-c1c[nH]c2ccccc12`: the inhibition was 56.1% (active).
To `CC(C)CCn1c(CN(C)Cc2ccccc2)nc2c1c(=O)n(C)c(=O)n2C` belongs 9.18%; to `CCOC(=O)CN1C(=O)C(=O)c2cc(C)ccc21`, 5.42%.
For `O=S(=O)(NC1CCCCC1)c1ccc(F)c2ccccc12`, the inhibition is 35.4% (active).
To `O=C(CSCc1ccccc1Cl)NNC(=O)c1ccccc1` belongs 3.42%; to `O=C(/C=C/c1cc2c(cc1Br)OCO2)NCc1ccc(Cl)cc1`, 9.36%.
Turning to `CCOC(=O)CNC(=O)CSc1nnnn1-c1cc(C)ccc1C`, the inhibition is 3.59%.
As to `O=C(O)c1ccccc1-c1ccccc1C(=O)Nc1cccc2ccccc12`, the inhibition was 9.42%.
Turning to `CCn1c(SCC(=O)Nc2ccccc2F)nc2c(c1=O)SC(C)C2` (configuration not stated), the inhibition is 103% (active).
In the case of `O=C(NC1CCCCC1)C1CCCN(S(=O)(=O)c2cccs2)C1` (configuration not stated) it was -12.5%; in that of `CCn1c(SCC(=O)Nc2nc3ccc(OC)cc3s2)nnc1-c1ccoc1C`, 19.9%.
As to `O=C(Nc1ccc(Cl)cc1)c1ccsn1`, the inhibition is 25.9%.
To `CC(C)C(C)NC(=O)COc1ncnc2ccccc12` (configuration not stated) belongs 27.4%; to `COC(=O)Nc1c(C)n(C)n(-c2ccccc2)c1=O`, 6.08%.
Consider `COCC(=O)Nc1ccc(Br)cc1`, for which the inhibition was 36.8% (active).
For the molecule `C=CCn1c(SCCOc2ccc(OC)cc2)nnc1C(NC(=O)c1ccc(OC)cc1)C(C)C` (configuration not stated), the inhibition is 10.1%.
To `O=S(=O)(O)c1nc2ccccc2n1Cc1ccc(Cl)cc1` belongs 2.95%; to `O=C(NC1=NCCS1)[C@H](Cc1ccccc1)N1C(=O)c2ccccc2C1=O`, -1.98%; to `COc1ccc2c3c(c(=O)oc2c1OCC(=O)C(C)(C)C)CCCC3`, 7.23%.
`Cc1ccccc1OC(=O)Cn1c(C(F)(F)F)nc2ccccc21`: the inhibition is 12.9%.
To `O=C(Nc1ccc(Cl)cc1)N1CCc2[nH]c3ccccc3c2C1` belongs 36.5% (active).
Consider `COc1ccc(N2CCN(C(c3cc4ccc(C)cc4[nH]c3=O)c3nnnn3C3CCCC3)CC2)cc1` (configuration not stated), for which the inhibition was -0.59%.
For `Cc1ccc(C(=O)N/C(=C/C=C/c2ccccc2)C(=O)NCc2ccco2)cc1`, the inhibition is -1.68%.
In the case of `CCS(=O)(=O)n1nc(-c2ccccc2)nc1SCc1ccccc1` it was 31.2% (active); in that of `Cc1ccc(-n2c(C)cc(/C=N/Nc3ccc([N+](=O)[O-])cn3)c2C)c(C)c1`, 3.3%.
To `CCOC(=O)Nc1ccc(NC(=O)OCC)cc1` belongs 3.65%; to `Cc1noc(C)c1S(=O)(=O)N(CC(=O)Nc1ccc2c(c1)OCCO2)c1ccc(C(C)C)cc1`, 36.1% (active).
In the case of `CCOc1ccccc1C1C(C(=O)OC)=CN(C)C=C1C(=O)OC`, the inhibition is 11.7%.
To `CCOC(=O)c1cc2ccccc2nc1C` belongs 3.8%; to `CCOc1ccc(N=C2NC(=O)S/C2=C\c2ccc(O)cc2)cc1`, 41.5% (active); to `Cc1nc2ccccc2c(=O)n1CCCn1ccnc1`, 1.67%.
To `CCOC(=O)C1=C(CN2CCc3ccccc32)NC(=O)NC1c1cccc([N+](=O)[O-])c1` (configuration not stated) belongs 1.33%; to `Cc1cc(Nc2ccccc2)nc(N)n1`, 4.89%; to `Cc1nn(C)cc1C(=O)NNC(=S)Nc1ccc(Cl)cc1`, 2.4%.
Regarding `O=C(COc1ccc(Br)cc1F)NC1CCN(Cc2ccccc2)CC1`, the inhibition is 37.7% (active).
To `CC(=O)c1c(C)[nH]c(C(=O)NCc2ccc(C)cc2)c1C` belongs 5.25%; to `CCOC(=O)Nc1ccc(S(=O)(=O)N(C)C(C)C)cc1`, 4.8%.
To `O=C(COc1ccc(/C=N/NS(=O)(=O)c2ccccc2)cc1)NCCc1ccccc1` belongs 5.69%; to `COC(=O)c1ccc(C(=O)OC)c(NC(=S)N2CCCCC2)c1`, 5.49%.
To `Cc1ccc(S(=O)(=O)Nc2nc3ccccc3nc2N2CCc3ccccc3C2)cc1` belongs 19.2%; to `CN(C)/C=C/C(=O)c1ccccc1F`, 36.4% (active).
As to `CC(C)NC(=O)C(=O)N/N=C/c1ccco1`, the inhibition was 4.76%.
In the case of `CS(=O)(=O)N1CCN(c2ccc(C(=O)NC3C4CC5CC(C4)CC3C5)cc2[N+](=O)[O-])CC1` (configuration not stated), the inhibition is -2.2%.
Consider `O=C(CSc1nnc(-c2cccs2)n1-c1ccccc1)NCc1ccco1`, for which the inhibition is 6.51%.
To `Cc1cc(/C=C2/SC(=O)N(CC(=O)OC(C)C)C2=O)c(C)n1C` belongs -3.79%; to `CCOC(=O)c1cccc(NC(=O)CN(c2ccc(C)cc2)S(=O)(=O)c2c(C)noc2C)c1`, 26.9%; to `Cc1ccc(Cl)cc1NC(=O)COC(=O)C1CCCCC1`, -5.31%.
In the case of `COc1ccc2c(c1)CCc1c(C(=O)N3CCCC3)noc1-2` it was -1.03%; in that of `Cc1cccc(Cn2c(SCCO)nc3c2c(=O)n(C)c(=O)n3C)c1`, 3.8%; in that of `O=C1COc2ccc(NC(=O)N3CCN(c4ccc(F)cc4)CC3)cc2N1`, -5.66%.
To `CCOC(=O)c1nc(N)sc1C(=O)OCC` belongs -8.73%.
With `O=C(/C=C/c1ccccc1)N/C(=C/c1ccccc1)C(=O)Nc1ccccc1O`, the inhibition was 18%.
With `O=C1CC(C(F)(F)C(F)(F)C(F)(F)C(F)(F)F)=Nc2ccccc2N1`, the inhibition was 16.7%.
Consider `Cc1c(Br)c([N+](=O)[O-])nn1C(C)C(=O)Nc1nccs1` (configuration not stated), for which the inhibition is 23.8%.
As to `O=C(COc1ccc(Cl)cc1)Nc1ccccc1CO`, the inhibition was 36.8% (active).
In the case of `O=C1CSC(c2ccccc2)N1c1nc(-c2ccc(Cl)cc2Cl)cs1` (configuration not stated) it was 5.96%; in that of `Oc1ccccc1/C=N/n1c(-c2cccs2)n[nH]c1=S`, 7.52%; in that of `Cc1cc2cc3c(N)[nH]nc3nc2cc1C`, 8.93%.
To `COc1ccc(-c2nc3ccccc3n2CCC(C)C)cc1OC` belongs 44.3% (active).
For `COC(=O)c1c(CCl)noc1C(=O)NC(C)C`, the inhibition is -6.4%.
In the case of `O=C1c2cccc3cccc(c23)N1CN1CCN(c2ccccn2)CC1` it was 32.2% (active).
In the case of `O=C(Nc1ccccc1)O/N=C1\CCCCC1c1ccc([N+](=O)[O-])cc1[N+](=O)[O-]` (configuration not stated) it was 47.9% (active); in that of `CSCc1cc(N2CCOCC2)nc(SCc2ccc(Cl)cc2Cl)n1`, 7.94%; in that of `Cc1nc2cc(NC(=O)NCc3ccccc3)ccc2o1`, 12.9%.
In the case of `Cc1ccc(C(=O)OC2=CC(=O)CC(C)(C)C2)cc1` it was -1.57%; in that of `O=C(c1ccc(Cl)cc1)c1ccc(OCC(O)CN2CCCCC2)cc1` (configuration not stated), 7.05%; in that of `Cc1nc(Cl)c2oc3ccccc3c2n1`, -0.78%.
As to `O=C(NC1CCN(C(=S)NCc2ccco2)CC1)c1ccc(F)cc1`, the inhibition was 7.63%.
Turning to `CCOC(=O)C1(S(=O)(=O)c2ccc(Cl)cc2)CCN(Cc2ccccc2)CC1`, the inhibition was 4.55%.
Take `COc1ccc(NC(=O)ON=C2c3ccccc3-c3ccccc32)cc1`: the inhibition is 3.19%.
Take `COC(=O)c1c(NC(=O)c2cccs2)sc2c1CCCC2`: the inhibition was 10.9%.
In the case of `CCOC(=O)c1cc2sccc2n1Cc1ccc(C#N)cc1` it was 33.7% (active); in that of `CCn1c(=O)c(=O)n(CC)c2cc(S(=O)(=O)N3CCc4ccccc43)ccc21`, 12.6%; in that of `Nc1ccc(-c2sc(N)nc2-c2ccccc2)cc1`, 2.78%.
On to `O=C(Nc1ccc2c(c1)OCCO2)c1ccc(Cl)c(S(=O)(=O)N2CCCCC2)c1`, for which the inhibition is 7.53%.
For the molecule `Cc1cccc(C)c1NC(=O)CCS(=O)(=O)c1cccc2nsnc12`, the inhibition is 9.17%.
Consider `O=C(/C=C/c1cccs1)c1cc(Cl)ccc1OC(=O)N1CCOCC1`, for which the inhibition is 16.3%.
To `O=C(Cn1ccc([N+](=O)[O-])n1)NCc1cccs1` belongs 18.9%; to `CC(=O)c1cccc(NC(=O)Nc2ccc(C)cc2)c1`, 0.29%; to `O=C(C(NS(=O)(=O)c1cccc2nsnc12)c1ccccc1)N1CCN(c2ccccc2)CC1` (configuration not stated), 2.02%.
In the case of `CCC(=O)c1ccc(OCC(O)CN2CC(C)OC(C)C2)cc1` (configuration not stated) it was 30.9% (active); in that of `Cc1c(C(=O)N2CC(C)OC(C)C2)sc2nc(-c3ccccc3)cn12` (configuration not stated), 7.66%.
